Source: PubChem
HT1080 IDH1KD tx – kills HT-1080 cells with IDH1 knockdown; 360,000 compounds, 2% hits; HT-1080 IDH1 knockdown viability, ATP luminescence, 48 h; Potency, µM (titrated, usually from 46.1 µM), inactives show top-dose activity, negative = toxicity, hits mostly cytotoxic;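 further: 0% = DMSO wells and -100% = cell-free medium wells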
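HT-1080-IDH1KD cells (IDH1 knocked down), 750/well in RPMI with 5% FBS, treated with compound 48 h at 37 degrees C. Viability by CellTiter-Glo luminescence, normalised to DMSO and no-cell wells; concentration-response curves classed.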
KB-3-1 tox – kills parental KB-3-1 adenocarcinoma cells. KB-3-1 viability, CellTiter-Glo ATP luminescence, 72 h. Potency, µM (series often up to 46.1 µM), usual class: cytotoxic. 400,000 compounds, 1.4% hits. AID 1347075; further: on the % scale 0 is the no-effect control and ±100 the full control effect; nearly all actives have a fitted effect of over 60% in size
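Multi-concentration cytotoxicity screen in KB-3-1 cells grown in DMEM lacking phenol red with 10% FBS. After 72 h at 37 °C with compound, ATP-dependent luminescence was recorded.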
SW480 rerep – induces DNA re-replication in SW480 colon adenocarcinoma cells | SW480 DNA re-replication, Hoechst DNA content imaging, 48 h | Potency, µM (series often up to 46.1 µM), without a hit: at the highest dose re-replication activation, actives largely listed as activators | 340,000 compounds, 1.8% hits | AID 624297; further: % of control where 0% means no effect; nearly all actives have a fitted effect of over 55% in size
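Compounds, transferred as 23 nL by pin tool, were incubated with cells for 48 hr; DNA content per nucleus was then quantified by Hoechst staining and fluorescence plate imaging.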
MCF10A rereplic – DNA re-replication induction in MCF 10a cells; 350,000 compounds, 2.9% hits; MCF 10A DNA re-replication, Hoechst nuclear intensity, 48 h; Potency, µM (highest dose often 46.1 µM), for the others: at the highest dose activity, positive = re-replication, hits mostly activators; further: % of control where 0% means no effect; nearly all actives have a fitted effect of over 50% in size
KB-V1 cytotox – kills drug-selected multidrug resistant KB-V1 cells; KB-V1 MDR cells viability, CellTiter-Glo, 72 h; Potency, µM (series often up to 46.1 µM), hits mostly cytotoxic; 400,000 compounds, 3.4% hits; further: on the % scale 0 is the no-effect control and ±100 the full control effect; nearly all actives have a fitted effect of over 60% in size
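Compound-treated KB-V1 multidrug-resistant cells, 72 h, 37 degrees C; viability by CellTiter-Glo. Fitted qHTS curves give the values.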
HT1080NT lethal – kills 2HG-producing HT-1080-NT fibrosarcoma cells. HT-1080-NT fibrosarcoma viability, CellTiter-Glo ATP luminescence, 48 h. Potency, µM (highest dose often 46.1 µM), for the others: top-dose activity, negative = less viability, actives largely listed as cytotoxic. 360,000 compounds, 1.6% hits. AID 686970;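 further: NT is the 2HG producing partner of a matched IDH1 knockdown line; 0% = DMSO-treated cells and -100% = media-only wells without cells; nearly all actives have a fitted effect of over 55% in size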
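HT-1080-NT; 750 cells/well; 5% FBS RPMI; 48 h compound, 37 degrees C; CellTiter-Glo luminescence; curve fitting and curve-class assignment.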
Active calls of the source: *; ! = a repeat was not active; [ ] = another dose, or the depositor's remark. Hits are enriched below; roughly 7.9% of the tested compounds scored in any of these assays. The call rests on the fitted dose curve; in most records, active means well fitted curve in the direction sought with a large enough effect; inconclusive means small, poorly fitted or top-dose-only effect, or another doubt; inactive means no such curve, though single readings can be large; an effect the other way counts as inactive or inconclusive. Potency means the concentration at half of the fitted maximal effect.

Results for CC/C(=C(\c1ccc(O)cc1)c1ccc(OCCN(C)C)cc1)c1ccccc1 ?
HT1080 IDH1KD tx: 18µM*; KB-3-1 tox: inactive; SW480 rerep: inconclusive; MCF10A rereplic: inconclusive; KB-V1 cytotox: inconclusive; HT1080NT lethal: 16µM*

Results for O=C1NC(=O)N(Cc2ccc(F)cc2)C(=O)/C1=C\C=C\c1ccco1 ?
HT1080 IDH1KD tx: inconclusive; KB-3-1 tox: inconclusive; SW480 rerep: 8.2µM*; MCF10A rereplic: 3.7µM*; KB-V1 cytotox: inconclusive; HT1080NT lethal: 21µM*

Results for NCC(=O)c1ccccc1 ?
HT1080 IDH1KD tx: 3%; KB-3-1 tox: inconclusive; SW480 rerep: -2%; MCF10A rereplic: -1%; KB-V1 cytotox: inconclusive; HT1080NT lethal: 0%

What do the screens show for `Cn1cc(C=O)c2nccnc21`?
HT1080 IDH1KD tx: 2%; KB-3-1 tox: inactive; KB-V1 cytotox: inactive; HT1080NT lethal: -1%

Results for C1=NCCc2c1[nH]c1ccccc21 ?
HT1080 IDH1KD tx: 16µM*; KB-3-1 tox: inconclusive; SW480 rerep: 4.1µM*; MCF10A rereplic: 16µM*; KB-V1 cytotox: 16µM*; HT1080NT lethal: inconclusive

Results for CCC(C)N=Cc1c(O)n(-c2ccccc2)c(=O)[nH]c1=O (stereo unspecified) ?
HT1080 IDH1KD tx: 19%; KB-3-1 tox: inactive; SW480 rerep: -3%; MCF10A rereplic: -6%; KB-V1 cytotox: inactive; HT1080NT lethal: 12%

What do the screens show for `COC(=O)C1=C(c2ccc(OCc3ccccc3)cc2)C[C@@H]2CC[C@H]1N2C(=O)NCc1cccc(C(F)(F)F)c1`?
HT1080 IDH1KD tx: -8%; KB-3-1 tox: inconclusive; SW480 rerep: -14%[9.22 µM]; MCF10A rereplic: inconclusive; KB-V1 cytotox: inconclusive; HT1080NT lethal: 0%

How did CN1Cc2cccnc2N(C)Cc2cc(Cl)ccc21 do in these assays?
HT1080 IDH1KD tx: -5%; KB-3-1 tox: inconclusive; SW480 rerep: 3%; MCF10A rereplic: 6%; KB-V1 cytotox: 16µM*; HT1080NT lethal: -1%

Results for C[C@]12CCC(=O)C=C1CC[C@@H]1[C@@H]2CC[C@]2(C)C(=O)CC[C@@H]12 ?
HT1080 IDH1KD tx: 6%; KB-3-1 tox: inactive; SW480 rerep: 1%; MCF10A rereplic: inconclusive; KB-V1 cytotox: inconclusive; HT1080NT lethal: 19%

What do the screens show for `COc1ccc(-c2ccc3c(c2)CN(c2cccc(Cl)c2)Cc2cnnn2-3)cc1`?
HT1080 IDH1KD tx: -16%; KB-3-1 tox: inactive; KB-V1 cytotox: inactive; HT1080NT lethal: 10%

Results for CCCc1nnc(NC(=O)CCC(=O)N2CCN(CCOC(c3ccccc3)c3ccccc3)CC2)s1 ?
HT1080 IDH1KD tx: -6%; KB-3-1 tox: inactive; SW480 rerep: -1%; MCF10A rereplic: 7%; KB-V1 cytotox: inactive; HT1080NT lethal: -2%

Results for COC(=O)[C@@H]1N=C(c2ccc(OC)cc2)O[C@]12C(=O)N(Cc1ccc(OC)cc1)c1ccccc12 ?
HT1080 IDH1KD tx: inconclusive; KB-3-1 tox: inconclusive; KB-V1 cytotox: 23µM*; HT1080NT lethal: -28%

How did CCn1c(=N)n(Cc2ccccc2F)c2ccccc21 do in these assays?
HT1080 IDH1KD tx: -3%; KB-3-1 tox: inactive; SW480 rerep: 0%; MCF10A rereplic: 1%; KB-V1 cytotox: inactive; HT1080NT lethal: -3%

How did CCC(=C(c1ccc(O)cc1)c1ccc(OCCN(C)C)cc1)c1ccccc1 do in these assays?
HT1080 IDH1KD tx: 0%; KB-3-1 tox: inactive; KB-V1 cytotox: inactive; HT1080NT lethal: 0%

How did CCNC(=O)C1OC(n2cnc3c(N)ncnc32)C(O)C1O (stereo unspecified) do in these assays?
HT1080 IDH1KD tx: inconclusive; KB-3-1 tox: inactive; SW480 rerep: 0%; MCF10A rereplic: -3%; KB-V1 cytotox: inactive; HT1080NT lethal: inconclusive

Results for COc1cc2nc(N3CCCN(C)CC3)nc(N(C)C3CCN(C)CC3)c2cc1OC ?
KB-3-1 tox: inactive; KB-V1 cytotox: inactive

Results for CCCCCCCCCCCCCCCC[N+](C)(C)C ?
HT1080 IDH1KD tx: inconclusive; KB-3-1 tox: inconclusive; SW480 rerep: inconclusive; MCF10A rereplic: inconclusive; KB-V1 cytotox: inactive; HT1080NT lethal: 12µM*

How did Cc1ccc(C)c(-n2c(C)nc3ccccc3c2=O)c1 do in these assays?
HT1080 IDH1KD tx: 7%; KB-3-1 tox: inactive; SW480 rerep: -16%; MCF10A rereplic: 8%; KB-V1 cytotox: inactive; HT1080NT lethal: inconclusive

What do the screens show for `Cc1cccc(-n2c(/C=C/c3ccc([N+](=O)[O-])o3)nc3ccccc3c2=O)c1`?
HT1080 IDH1KD tx: inconclusive; KB-3-1 tox: 10µM*; SW480 rerep: 6.5µM*; MCF10A rereplic: 2.3µM*; KB-V1 cytotox: 10µM*; HT1080NT lethal: 5%

What do the screens show for `CCN(CC)P(=S)(c1c(C)nc2ccccn12)c1c(C)nc2ccccn12`?
HT1080 IDH1KD tx: inconclusive; KB-3-1 tox: inconclusive; SW480 rerep: 10µM*; MCF10A rereplic: 65%; KB-V1 cytotox: inactive; HT1080NT lethal: -12%

Results for COc1ccc(/C=C2/C(=O)N(Cc3ccco3)C(=O)N(C(C)C)C2=O)cc1 ?
HT1080 IDH1KD tx: 4%; KB-3-1 tox: inactive; SW480 rerep: 6%; MCF10A rereplic: 18µM*; KB-V1 cytotox: inactive; HT1080NT lethal: -3%

Results for NC(Cc1ccc(Cl)cc1)c1csc(Nc2cnccn2)n1 (stereo unspecified) ?
HT1080 IDH1KD tx: inconclusive; KB-3-1 tox: inactive; KB-V1 cytotox: inactive; HT1080NT lethal: inconclusive

Results for O=C1NC(=O)N(CCC2=CCCCC2)C(=O)/C1=C/c1ccc(O)cc1 ?
HT1080 IDH1KD tx: 1%; KB-3-1 tox: inactive; SW480 rerep: -8%; MCF10A rereplic: 3%; KB-V1 cytotox: inconclusive; HT1080NT lethal: 11%
